Assay outcomes deposited in PubChem by The Scripps Research Institute Molecular Screening Center.
hcDAF12 agonist = H. contortus DAF-12 nuclear receptor activators, primary screen, cell-based, luminescence, HEK293, lit1-tk-luc reporter; 370,000 compounds, 1.4% hits; HEK293 hcDAF-12 lit1-tk-luc reporter; 0% DMSO, 100% Δ7-dafachronic acid; AID 652067, 2013; activation, % at 6.8 µM;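 active = activation above the mean of all tested compounds plus 3 SD, cut at about 5.5% in these data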;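 also: 100% = response to 3 µM Δ7-dafachronic acid high control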
hgDAF-12 ag = H. glycines DAF-12 receptor agonists, primary screen, cell-based, luminescence, HEK293, GAL4 fusion, UAS-luciferase | 370,000 compounds, 1.8% hits | activation, % at 6.8 µM | HEK293 GAL4-hgDAF12 UAS-luciferase reporter, agonist luminescence; normalized to butyrate control | Nuclear hormone receptor DAF-12 (Heterodera glycines), GAL4 fusion;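 active = activation above a cutoff set at the mean of all screened compounds plus 3 SD, cut at about 10% in these data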;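 also: 0% = DMSO wells and 100% = sodium butyrate wells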
DAX1 inh-1 = DAX1 (NR0B1) inhibitors, primary screen, cell-based, HEK293, Gal4-DAX1, luciferase luminescence; inhibition, % at 6.75 µM; HEK293 Gal4-DAX1 luciferase reporter; Nuclear receptor subfamily 0 group B member 1 (Homo sapiens), P51843; 340,000 compounds, 0.99% hits;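 active = inhibition above the mean over all tested compounds plus 3 SD, cut at about 4.2% in these data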;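 also: 0% = DAX1-transfected cells with DMSO and 100% = empty-vector control cells with DMSO; inhibition shows as a rise in luminescence from relieved DAX1 repression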
Target sequence (P51843 207-470 limits assumed): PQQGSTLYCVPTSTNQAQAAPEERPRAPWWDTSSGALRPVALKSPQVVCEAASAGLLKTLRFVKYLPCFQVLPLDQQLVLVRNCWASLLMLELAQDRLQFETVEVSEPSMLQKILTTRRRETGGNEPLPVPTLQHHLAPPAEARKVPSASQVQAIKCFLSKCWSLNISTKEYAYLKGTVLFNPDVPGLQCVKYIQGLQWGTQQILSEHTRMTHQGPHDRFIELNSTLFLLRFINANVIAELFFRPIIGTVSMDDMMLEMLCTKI
ssDAF12 agonist = S. stercoralis DAF-12 nuclear receptor activators, primary screen, cell-based, luminescence, HEK293, GRIP1 co-expression, lit1-tk-luc | Nuclear hormone receptor DAF-12 (Strongyloides stercoralis) | HEK293 ssDAF-12/GRIP1 lit1-tk-luc reporter; % of 3 µM dafachronic acid response | activation, % at 6.8 µM | 370,000 compounds, 1% hits;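 active = activation above the mean over all tested compounds plus 3 SD, cut at about 0.9% in these data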;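 also: 0% = DMSO-only wells and 100% = 3 µM delta7-dafachronic acid wells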
DAX1 inh-2 = DAX1 (NR0B1) inhibitors on StAR promoter, primary screen, cell-based, luminescence, SF-1 (NR5A1), full-length DAX-1. HEK293T StAR-luciferase reporter, SF-1/DAX-1 repression relief. inhibition, % at 6.8 µM. 370,000 compounds, 1.1% hits. AID 652010, 2013;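 active = inhibition above the mean over all tested compounds plus 3 SD, cut at about 3.6% in these data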;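 also: 0% = DAX-1 cells with DMSO and 100% = cells lacking DAX-1 with DMSO; higher inhibition means more luminescence from relief of DAX-1 repression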
DAX1 conf = DAX1 (NR0B1) inhibitors relieving SF-1 repression, confirmation, cell-based, luminescence, HEK293T, full-length DAX-1, SF-1 activated StAR promoter. HEK293T StAR-promoter luciferase reporter, SF-1/DAX-1 repression. AID 652134, 2013. inhibition, % at 6.8 µM. shares compounds with DAX1 inh-2. 2,400 compounds, 87% hits;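 active = inhibition above the average of every tested compound plus 3 SD, cut at about 3.8% in these data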;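 also: 0% = DAX-1 cells with DMSO and 100% = no DAX-1 control cells with DMSO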
SF1 mutant ctr = StAR reporter signal changes without DAX1, counter-screen for DAX1 inhibitor project, cell-based, luminescence, AF-2 mutant SF-1, transactivation; 2,400 compounds, 78% hits; shares compounds with DAX1 inh-2; HEK293 StAR-luciferase, SF-1 AF2 mutant; inhibition, % at 6.8 µM;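 active = inhibition above the mean of all tested compounds plus 3 SD, cut at about 3% in these data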;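 also: 0% = DAX-1 transfected cells with DMSO and 100% = cells without DAX-1 with DMSO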
LXRb hcDAF ctr = LXR agonists, Gal4 luciferase reporter, confirmation, counter-screen for hcDAF-12 agonist project, cell-based, luminescence, HEK293, H. contortus campaign; shares compounds with hcDAF12 agonist; HEK293 Gal4-LXR tk-luc reporter, 24 h; normalized: DMSO 0%, positive control 100%; activation, % at 6.8 µM; 3,400 tested, under 10 active; AID 743027, 2013;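 active = mean percent activation of the reporter above a cutoff set as the average over tested compounds plus their standard deviation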
hcDAF12 conf = H. contortus DAF-12 receptor agonists, confirmation, cell-based, luminescence, HEK293, lit1-tk-luc, triplicate. HEK293 hcDAF-12 lit1-tk-luc reporter; % of Δ7-dafachronic acid response. 3,400 compounds, 61% hits. activation, % at 6.8 µM. shares compounds with hcDAF12 agonist;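 active = mean activation across triplicate tests above the threshold derived from the earlier primary screen, cut at about 5.5% in these data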;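 also: 0% = DMSO only wells and 100% = 3 µM Δ7-dafachronic acid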
Starred values were filed as active, the others as inactive; nt = no result shown. A selection: hits, their analogues and other compounds. The true share with any hit is near 4.1%.

SMILES	hcDAF12 agonist	hgDAF-12 ag	DAX1 inh-1	ssDAF12 agonist	DAX1 inh-2	DAX1 conf	SF1 mutant ctr	LXRb hcDAF ctr	hcDAF12 conf
O=c1oc2ccccc2cc1-c1nc2c(s1)CCCC2	10*	12*	0	1	5.0*	5.2*	-1	1	14*
CC(C)C(C#CC1CC1)N(Cc1ccc2c(c1)OCO2)C(N)=NC(=O)/C=C/c1ccccc1 (configuration not stated)	-2	-3	nt	-1	-1	nt	nt	nt	nt
Cc1ccnc(NC(=O)Cc2ccc(-c3ccccc3)cc2)c1	9.9*	34*	3	1.3*	15*	21*	1	2	9.6*
Cc1ccc(C(=O)c2sc3nsc(C)c3c2N)cc1	7.2*	13*	1	1.1*	5.0*	14*	5.4*	2	8.7*
O=C(Nc1cccc([N+](=O)[O-])c1)c1ccc(-c2ccccc2)cc1	-2	1	-1	-2	0	nt	nt	nt	nt
O=C(CCN1C(=O)C2CCCCC2C1=O)Nc1nc2ccc(F)cc2s1 (configuration not stated)	6.9*	9	2	1	4.7*	13*	3.5*	2	15*
COc1ccc(C(=O)/C=C/Nc2ccccn2)c(OC)c1	3	9	nt	1	3	nt	nt	nt	nt
COc1nc(NCCO)nc(Nc2ccc([N+](=O)[O-])cc2)n1	-1	2	0	-1	-1	nt	nt	nt	nt
CC(C)[C@H](NC(=O)c1cccs1)C(=O)N1CCC[C@H]1C(=O)NCc1ccccc1	1	-1	nt	-1	0	nt	nt	nt	nt
c1ccc(-c2noc(-c3cccc4ccccc34)n2)nc1	18*	13*	-1	3.0*	5.5*	12*	4.6*	2	20*
COc1ccc2nc(N3C(=O)C(O)=C(C(=O)c4ccco4)C3c3ccc(C)o3)sc2c1 (configuration not stated)	1	6	2	0	1	nt	nt	nt	nt
O=C(O)c1ccc(N=NNc2cccc([N+](=O)[O-])c2)cc1	6.7*	8	2	0	5.1*	14*	8.0*	1	4
O=C(/C=C\Nc1ccccn1)c1ccccc1	12*	9	-2	1	5.3*	10.0*	1	1	9.7*
COC(=O)C1=C(C)N(Cc2ccccc2C(F)(F)F)C(=NCC2CC2)NC1CCc1ccccc1 (configuration not stated)	-1	-1	nt	-1	-2	nt	nt	nt	nt
N#C/C(=C\c1ccco1)c1nc2ccccc2s1	15*	17*	4	2.5*	5.1*	14*	9.1*	2	11*
Cc1c(NC(=O)c2ccc(-c3ccccc3)cc2)cccc1C(=O)O	11*	27*	-6	1	6.6*	15*	7.7*	2	13*
COc1cc(N/N=C/c2ccc(N(C)C)cc2)ncn1	11*	12*	-2	1	10*	12*	4.3*	2	8.4*
COc1ccccc1CNC(=O)N1CCN(Cc2nc3ccccc3c(=O)[nH]2)CC1	-2	-1	nt	-1	0	nt	nt	nt	nt
O=C(Nc1ccc2c(c1)CCC2)c1ccc(F)cc1	6.7*	20*	0	1	5.7*	13*	5.4*	2	6.6*
Cc1ccc(C(=O)Nc2ccc3c(c2)nc2n3CCSC2)cc1	7.0*	10	0	0	4.6*	13*	7.5*	1	4
Clc1ccc(-c2nc3n(n2)Cc2ccccc2-3)cc1	17*	17*	3	3.5*	5.1*	13*	5.5*	2	24*
Oc1c(N=Nc2ccccc2)sc2ccccc12	18*	13*	3	3.5*	5.5*	19*	7.4*	2	18*
Cc1ccc(-c2csc(NC(=S)NC(=O)c3cccs3)n2)cc1	2	2	0	-1	0	nt	nt	nt	nt
Cc1ccc2cc(CCNC(=O)c3cccs3)c(=O)[nH]c2c1	1	10	2	-1	2	nt	nt	nt	nt
Cc1ccc(/C=N/Nc2nc3ccccc3s2)o1	21*	13*	1	2.8*	6.2*	16*	9.1*	2	21*
SMILES	hcDAF12 agonist	hgDAF-12 ag	DAX1 inh-1	ssDAF12 agonist	DAX1 inh-2	DAX1 conf	SF1 mutant ctr	LXRb hcDAF ctr	hcDAF12 conf
O=C(/C=C/Nc1cccc(O)c1)c1ccccc1	7.0*	7	-2	0	6.6*	13*	6.0*	2	13*
Cc1ccc2nc(N3C(=O)C(O)=C(C(=O)c4ccco4)C3c3cccs3)sc2c1 (configuration not stated)	9.1*	13*	1	1	5.3*	5.9*	1	0	3
O=C(NCc1ccccc1)OCCN1C(=O)CCC12CCC(c1ccc(Cl)cc1)CC2 (configuration not stated)	-1	3	nt	-2	-1	nt	nt	nt	nt
CC(C)OC(=O)[C@@H](Cc1ccccc1)N[C@H](/C=C/c1ccccc1)[C@@H](O)Cc1ccccc1	2	4	nt	-1	0	nt	nt	nt	nt
O=c1[nH]c(COc2ccc(Cl)cc2Br)nc2ccccc12	8.7*	12*	2	0	7.1*	8.8*	8.9*	1	3
Cc1ccc(/C=N/Nc2nc(C(C)(C)C)cs2)o1	4	5	-1	0	0	nt	nt	nt	nt
Cc1cc(C)c(C#N)c(SCc2ccccc2[N+](=O)[O-])n1	1	0	-1	-1	-1	nt	nt	nt	nt
